Assay results: article PMC5540273 (PLoS ONE, 2017)

Assays:
Conditions in all cases: concentration: 1 μM,replicates: in singlicate; n = 1
CSNK1G1 = tested on: CSNK1G1
CSNK1G2 = tested on: CSNK1G2
CSNK1G3 = tested on: CSNK1G3
CSNK2A1 = tested on: CSNK2A1
CSNK2A2 = tested on: CSNK2A2
CTK = tested on: T1, CTK
T1 construct: gene MATK

DAPK1 = tested on: DAPK1
DAPK2 = tested on: DAPK2
DAPK3 = tested on: DAPK3
DCAMKL1 = tested on: T2, DCAMKL1
T2 construct: gene DCLK1

DCAMKL2 = tested on: T3, DCAMKL2
T3 construct: gene DCLK2

DCAMKL3 = tested on: T4, DCAMKL3
T4 construct: gene DCLK3

DDR1 = tested on: DDR1
DDR2 = tested on: DDR2
DLK = tested on: T5, DLK
T5 construct: gene MAP3K12

DMPK2 = tested on: T6, DMPK2
T6 construct: gene CDC42BPG

DMPK = tested on: DMPK
DRAK1 = tested on: T7, DRAK1
T7 construct: gene STK17A

DRAK2 = tested on: T8, DRAK2
T8 construct: gene STK17B

DYRK1A = tested on: DYRK1A
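Further: KINOMEscan kinase panel screen.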

| SMILES | %Inh (CSNK1G1) | %Inh (CSNK1G2) | %Inh (CSNK1G3) | %Inh (CSNK2A1) | %Inh (CSNK2A2) | %Inh (CTK) | %Inh (DAPK1) | %Inh (DAPK2) | %Inh (DAPK3) | %Inh (DCAMKL1) | %Inh (DCAMKL2) | %Inh (DCAMKL3) | %Inh (DDR1) | %Inh (DDR2) | %Inh (DLK) | %Inh (DMPK2) | %Inh (DMPK) | %Inh (DRAK1) | %Inh (DRAK2) | %Inh (DYRK1A) |
| --- | --- | --- | --- | --- | --- | --- | --- | --- | --- | --- | --- | --- | --- | --- | --- | --- | --- | --- | --- | --- |
| CC(=O)Nc1nc2cnc(Nc3cc(NC(=O)c4cccc(CC(C)(C)C#N)c4)ccc3C)nc2s1 | 14% | 1% | 0% | 21% | 21% | 0% | 0% | 0% | 4% | 26% | 5% | 0% | 100% | 97.2% | 26% | 2% | 0% | 0% | 0% | 0% |
| c1ccc(Oc2ccc(Nc3ccnc4ccc(-c5ccccn5)cc34)cc2)cc1 [GW407034] | 11% | 0% | 10% | 0% | 14% | 0% | 0% | 0% | 5% | 9% | 0% | 0% | 14% | 0% | 49% | 15% | 0% | 0% | 0% | 24% |
| Cn1ccc2ncnc(Oc3ccc(NC(=O)Nc4cccc(C(F)(F)F)c4)c(Cl)c3)c21 | 0% | 3% | 0% | 0% | 5% | 0% | 89% | 0% | 0% | 46% | 0% | 7% | 99.9% | 99.9% | 0% | 0% | 0% | 0% | 0% | 0% |
| Cc1n[nH]c2cc(Nc3ccnc(Nc4cccc(CN5CCOCC5)c4)n3)ccc12 [GW682569] | 0% | 0% | 22% | 31% | 27% | 0% | 58% | 25% | 68% | 4% | 0% | 0% | 70% | 55% | 52% | 0% | 0% | 53% | 16% | 2% |
| Cl.c1ccc(Oc2ccc(Nc3ccnc4cc(-c5ccc(CN6CCNCC6)o5)ccc34)cc2)nc1 [GW567142] | 0% | 0% | 32% | 0% | 3% | 10% | 19% | 0% | 21% | 11% | 0% | 36% | 70% | 27% | 41% | 0% | 0% | 9% | 0% | 1% |
| C[C@@H]1CCN(C(=O)N2CCCC2)C[C@@H]1N(C)c1ncnc2[nH]ccc12 | 2% | 0% | 0% | 35% | 5% | 19% | 23% | 0% | 9% | 46% | 0% | 99.8% | 8% | 0% | 8% | 0% | 72% | 23% | 38% | 0% |
| CCCC(=O)Nc1n[nH]c2ncccc12 [SB-601436] | 0% | 0% | 7% | 1% | 0% | 30% | 0% | 0% | 0% | 0% | 0% | 0% | 0% | 0% | 0% | 0% | 0% | 2% | 0% | 0% |
| O=C(Nc1n[nH]c2cc(-c3ccco3)ccc12)C1CC1 [SB-737447] | 0% | 0% | 15% | 31% | 68% | 34% | 0% | 7% | 10% | 7% | 1% | 0% | 0% | 0% | 0% | 0% | 0% | 27% | 0% | 16% |
| COC(=O)c1cccc(NC(=O)NC2CCN(c3ccnc(Nc4cc(OC)c(OC)c(OC)c4)n3)C2)c1 (stereo not shown) [GSK1379767] | 16% | 0% | 19% | 1% | 29% | 0% | 2% | 0% | 21% | 4% | 0% | 0% | 13% | 55% | 61% | 27% | 0% | 0% | 0% | 0% |
| C[C@@H]1CNc2c(sc3ccc4nc(-c5ccncc5)ccc4c23)C(=O)N1 | 16% | 15% | 21% | 38% | 0% | 0% | 30% | 24% | 13% | 4% | 0% | 55% | 0% | 0% | 0% | 0% | 27% | 99% | 98.3% | 99.7% |
| O=C(NOCC1CC1)c1cc(Br)c(F)c(F)c1Nc1ccc(I)cc1Cl | 0% | 0% | 9% | 14% | 6% | 0% | 29% | 0% | 0% | 22% | 2% | 0% | 0% | 22% | 0% | 0% | 0% | 0% | 0% | 0% |
